Only some compounds are listed: those with a hit (about 11% of all), similar ones and a draw of the others.
3T3 cytotox: NIH 3T3 cell cytotoxicity; NIH 3T3 viability, CellTiter-Glo ATP luminescence, 48-72 h; Potency, µM (top dose mostly 96.7 µM), for the others: at the top dose activity change, negative = cytotoxicity, hits mostly inhibitors; hit rate 4.3% among 94,000; also: nearly all actives have a fitted effect of over 55% in size
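Mouse fibroblast NIH 3T3 cells, 400 per well, received compound via pintool and were incubated for 48 or 72 hr prior to CellTiter-Glo ATP luminescence measurement.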
hNpr1 antagonist: blocks ANP-stimulated signaling of human Npr1 receptor | P16066 | HEK293 hNpr1 GloSensor cGMP, ANP-stimulated luminescence | Potency, µM (doses to about 46.3 µM), without a hit: at the highest dose activity change, negative = inhibition, usual class: inhibitors | hit rate 1.6% among 76,000 | AID 1347048; calls by dose curve; also: nearly all actives have a fitted effect of over 60% in size
Target sequence (P16066 whole entry, looked up): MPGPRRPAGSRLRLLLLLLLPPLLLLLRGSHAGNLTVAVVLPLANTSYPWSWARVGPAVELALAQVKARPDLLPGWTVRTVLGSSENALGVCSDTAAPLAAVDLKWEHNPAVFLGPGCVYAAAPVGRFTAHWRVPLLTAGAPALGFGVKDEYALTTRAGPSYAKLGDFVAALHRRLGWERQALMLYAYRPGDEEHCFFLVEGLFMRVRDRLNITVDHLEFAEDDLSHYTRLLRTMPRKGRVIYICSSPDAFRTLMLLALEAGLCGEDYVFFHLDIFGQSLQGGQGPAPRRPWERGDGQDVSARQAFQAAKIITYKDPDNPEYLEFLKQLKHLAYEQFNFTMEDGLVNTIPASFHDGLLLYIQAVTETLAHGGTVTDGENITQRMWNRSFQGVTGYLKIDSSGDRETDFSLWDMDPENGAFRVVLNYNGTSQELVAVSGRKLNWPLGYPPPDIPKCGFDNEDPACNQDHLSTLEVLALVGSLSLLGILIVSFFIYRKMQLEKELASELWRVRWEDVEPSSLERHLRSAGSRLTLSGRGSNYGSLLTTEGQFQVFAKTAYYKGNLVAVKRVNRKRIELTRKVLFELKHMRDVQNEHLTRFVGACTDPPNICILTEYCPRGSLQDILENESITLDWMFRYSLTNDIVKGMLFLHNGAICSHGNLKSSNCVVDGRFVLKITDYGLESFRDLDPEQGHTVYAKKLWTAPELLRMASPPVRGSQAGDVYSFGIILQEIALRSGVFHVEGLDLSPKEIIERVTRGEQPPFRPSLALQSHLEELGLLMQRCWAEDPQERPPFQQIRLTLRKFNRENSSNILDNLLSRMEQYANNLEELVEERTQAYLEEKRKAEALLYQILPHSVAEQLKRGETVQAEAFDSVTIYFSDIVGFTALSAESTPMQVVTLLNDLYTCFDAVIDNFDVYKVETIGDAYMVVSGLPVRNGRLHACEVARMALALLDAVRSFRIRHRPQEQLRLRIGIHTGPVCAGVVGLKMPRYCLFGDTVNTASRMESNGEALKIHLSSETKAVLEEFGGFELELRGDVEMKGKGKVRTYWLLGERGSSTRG
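Compound pre-incubated 30 min at room temperature on GloSensor-loaded HEK293 cells stably carrying hNpr1 and the pGS-40F cGMP biosensor. Stimulation uses hNppA at 0.1 nM final; luminescence is taken at baseline and 20 min post-agonist.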
HEK293 tox: HEK 293 cell cytotoxicity | HEK 293 viability, ATP luminescence (CellTiter-Glo), 48-72 h | hit rate 6.6% among 94,000 | AID 1345083 | Potency, µM (top dose mostly 115 µM), without a hit: at the top dose activity change, negative = cytotoxicity, usual class: inhibitors; also: nearly all actives have a fitted effect of over 60% in size
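Cytotoxicity was scored by loss of ATP-coupled luminescence (CellTiter-Glo) in HEK 293 cells. Compound treatment ran 48 or 72 hr at 37 degree Celsius, 5% CO2, 95% humidity.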
FLuc inh: inhibitors of firefly (Photinus pyralis) luciferase; purified P. pyralis luciferase, luminescence, biochemical; P08659; Potency, µM (highest dose often 115 µM), actives largely listed as inhibitors; hit rate 2.5% among 76,000; also: nearly all actives have a fitted effect of over 65% in size
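Purified 10nM P. pyralis luciferase with 10uM D-luciferin and 10uM ATP in 50mM Tris acetate pH 7.5, 10mM Mg acetate, 0.01% Tween-20, 0.05% BSA. qHTS titration; luminescence read by CCD imager.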
Starred values were filed as active, the others as inactive; ! = not active in a repeat; [ ] = remark or other dose. Unless noted, calls follow the shape of the dose curve; as a rule, active = well fitted curve in the direction sought with a large enough effect; inconclusive = small, poorly fitted or top-dose-only effect, or another doubt; inactive = no such curve, though single readings can be large; an effect the other way counts as inactive or inconclusive. % is scaled to controls: 0 for no effect and ±100 for the full control effect; potency is read from the fitted curve at half-maximal effect.

Results for CN1CCN(Cc2nc(C3(O)CCN(CC4CC4)CC3)cs2)CC1 ?
3T3 cytotox: inconclusive; hNpr1 antagonist: -1%[70.6 µM]; HEK293 tox: -22%[172 µM]; FLuc inh: inactive

How did Cc1nn2c(c1-c1ccnn1C(C)C)N(C(=O)Cc1cccc(F)c1)CCC2 do in these assays?
3T3 cytotox: inconclusive; hNpr1 antagonist: 2%[70.6 µM]; HEK293 tox: -1%[172 µM]; FLuc inh: inactive

How did CC1(C(=O)NCc2cccnc2)CCc2cnc(Nc3ccccc3)nc21 (stereo not drawn) do in these assays?
3T3 cytotox: 25µM*; hNpr1 antagonist: 2%[70.6 µM]; HEK293 tox: 89µM*; FLuc inh: inactive

Results for COc1cccc(CN2CCc3c(cc(C(=O)NCc4ccccn4)n3C)C2)c1 ?
3T3 cytotox: inconclusive; hNpr1 antagonist: 2%; HEK293 tox: inconclusive; FLuc inh: inactive

Results for CCc1ccc(S(=O)(=O)N2C[C@@H](F)C[C@H]2C(=O)N2CCOCC2)cc1 ?
3T3 cytotox: 5%; hNpr1 antagonist: 4%; HEK293 tox: 2%; FLuc inh: inactive

Results for O=c1[nH]c(C2CCCN(Cc3ccc(-c4cc(F)cc(F)c4)cc3)C2)nc2ccc(F)cc12 (stereo not drawn) ?
3T3 cytotox: inconclusive; hNpr1 antagonist: -26%; HEK293 tox: 45µM*!; FLuc inh: inactive

Results for Cc1ncoc1C(=O)NC1CCc2nnc(C3CC3)n2CC1 (stereo not drawn) ?
3T3 cytotox: -9%; hNpr1 antagonist: 3%; HEK293 tox: -17%; FLuc inh: inactive

How did CC1(COc2ccc3[nH]ccc3c2)COc2ccc(C(=O)NCc3ccco3)cc2N1 (stereo not drawn) do in these assays?
3T3 cytotox: inconclusive; hNpr1 antagonist: -15%[70.6 µM]; HEK293 tox: 100µM*; FLuc inh: inactive

Results for CSCC(=O)N1C[C@@H](NC(=O)NC(C)C)C[C@H]1C(=O)N[C@@H](Cc1cccs1)C(N)=O ?
3T3 cytotox: inactive; hNpr1 antagonist: 2%; HEK293 tox: -3%; FLuc inh: inactive

How did O=C(C[C@@H]1CCNC[C@@H]1Cc1cc(-c2ccc(F)cc2)on1)Nc1ccccc1 do in these assays?
3T3 cytotox: 35µM*; hNpr1 antagonist: -14%[70.6 µM]; HEK293 tox: 40µM*; FLuc inh: inactive

What do the screens show for `COC1CCC(C(=O)N2CC(COc3ccccc3)C3(C2)CN(c2ccccc2)C3)CC1` (stereo not drawn)?
3T3 cytotox: 89µM*; hNpr1 antagonist: -9%[70.6 µM]; HEK293 tox: 89µM*; FLuc inh: inactive

What do the screens show for `CSCC[C@@H]1NC(=O)c2cc(NC(=O)Cn3ccc4ccccc43)ccc2NC1=O`?
3T3 cytotox: -8%; hNpr1 antagonist: -16%; HEK293 tox: -16%; FLuc inh: inactive

Results for CC1=C[C@@H](CN2CCOCC2)[C@H](C(C)C)C[C@H]1Cc1nnc(-c2ccccc2)o1 ?
3T3 cytotox: inconclusive; hNpr1 antagonist: -8%[70.6 µM]; HEK293 tox: 89µM*; FLuc inh: inactive

Results for CC#CCn1cc2c3c(cccc31)[C@H](CC(C)C)N[C@H](C(=O)NCc1ccccc1)C2 ?
3T3 cytotox: inconclusive; hNpr1 antagonist: -21%[70.6 µM]; HEK293 tox: 63µM*; FLuc inh: inactive

Results for O=C(NC1CC1)[C@@H]1C[C@H](Oc2cccnc2)CN1C(=O)COc1ccccc1 ?
3T3 cytotox: -5%; hNpr1 antagonist: -6%; HEK293 tox: -14%; FLuc inh: inactive

Results for C#CCNC(=O)[C@@H]1CCCN1[C@@H](C(=O)NC)c1ccccc1 ?
3T3 cytotox: -4%[174 µM]; hNpr1 antagonist: 5%[70.6 µM]; HEK293 tox: -1%[172 µM]; FLuc inh: inactive

How did CC(C)(Oc1nn(Cc2cccc(Cl)c2)c2ccccc12)C(=O)NCc1ccncc1 do in these assays?
3T3 cytotox: 32µM*; hNpr1 antagonist: inconclusive; HEK293 tox: inconclusive; FLuc inh: inactive

How did CSCC(=O)N1CCCC(CCc2cccc(F)c2)C1 (stereo not drawn) do in these assays?
3T3 cytotox: inconclusive; hNpr1 antagonist: -19%; HEK293 tox: 20µM*; FLuc inh: inconclusive

How did COc1cccc(-c2ccc(CN3CCCC3C(=O)NCc3ccccc3)cc2)c1 (stereo not drawn) do in these assays?
3T3 cytotox: 40µM*; HEK293 tox: 40µM*

Results for CN1c2cc(C(=O)N3CCN(c4ccc(F)cc4)CC3)ccc2C(=O)N2CCCCC21 (stereo not drawn) ?
3T3 cytotox: -6%; hNpr1 antagonist: 0%; HEK293 tox: inconclusive; FLuc inh: inactive

What do the screens show for `COc1cccc(CN2CC[C@@](C)(O)[C@H](N3CCCC3)C2)c1OC`?
3T3 cytotox: inconclusive; hNpr1 antagonist: -4%; HEK293 tox: -6%; FLuc inh: inactive

How did Cc1cccc(NC(=O)CN2C(=O)NC3(CCOCC3)C2=O)c1 do in these assays?
3T3 cytotox: inactive; hNpr1 antagonist: 2%; HEK293 tox: 7%; FLuc inh: inactive

What do the screens show for `CC(C)CN(CC1CN(C(=O)c2cccc(Cl)c2)CCO1)C(=O)c1cccc2ccccc12` (stereo not drawn)?
3T3 cytotox: inconclusive; hNpr1 antagonist: -20%; HEK293 tox: 35µM*; FLuc inh: inactive

What do the screens show for `Cc1ccc(NC(=O)N2CCC(Oc3ncccc3C(=O)N3CCOCC3)C2)cc1Cl` (stereo not drawn)?
3T3 cytotox: -21%; hNpr1 antagonist: -13%; HEK293 tox: -27%; FLuc inh: inactive

How did COc1ccc(CC2CCN(C(=O)c3c(C)noc3-c3ccc4c(c3)OCO4)CC2)cc1 do in these assays?
3T3 cytotox: 25µM*; hNpr1 antagonist: inconclusive; HEK293 tox: 35µM*; FLuc inh: inactive

What do the screens show for `CCn1cc(-c2cc3c(cn2)CN(CCc2ccccc2)CCN3)cn1`?
3T3 cytotox: inconclusive; hNpr1 antagonist: -2%[70.6 µM]; HEK293 tox: inconclusive; FLuc inh: inactive

Results for O=C(c1ccncc1)N1CCC(n2cc(-c3nc(-c4ccccc4)no3)nn2)CC1 ?
3T3 cytotox: 32µM*; hNpr1 antagonist: -29%; HEK293 tox: inconclusive; FLuc inh: inconclusive

Results for CC(=O)N1CCC(N2CCc3nn(Cc4ccccc4)c(=O)n3CC2)CC1 ?
3T3 cytotox: -8%; hNpr1 antagonist: 2%; HEK293 tox: -15%; FLuc inh: inactive

What do the screens show for `COc1ccc(CN2CCCn3nc(C)c(-c4ccccc4C(C)C)c32)cc1O`?
3T3 cytotox: 35µM*; hNpr1 antagonist: inconclusive; HEK293 tox: 63µM*; FLuc inh: inactive

How did Fc1ccc(CN2CC[C@H](c3nc4ccc(C(F)(F)F)cc4[nH]3)C2)cc1F do in these assays?
3T3 cytotox: 13µM*; hNpr1 antagonist: inconclusive; HEK293 tox: 10µM*; FLuc inh: inactive

What do the screens show for `O=C(NC1CCN(c2cc(-c3ccc(F)cc3)[nH]n2)C1)c1cc(Cl)ccc1F` (stereo not drawn)?
3T3 cytotox: 35µM*; hNpr1 antagonist: -18%; HEK293 tox: inconclusive; FLuc inh: inactive

What do the screens show for `CC(C)C(=O)N1CCCC(c2noc(COc3ccccc3F)n2)C1` (stereo not drawn)?
3T3 cytotox: -20%; hNpr1 antagonist: 10%; HEK293 tox: inconclusive; FLuc inh: 40µM*

Results for CC(C)C(=O)N1Cc2ccccc2CC2(CCCN(Cc3cccnc3)C2)C1 (stereo not drawn) ?
3T3 cytotox: inactive; HEK293 tox: -10%

Screens (PubChem)
